In PubChem BioAssay (EPA / NIEHS):
Activity calls are given as the source filed them. How the source made its calls: active means hit-call score of the fitted dose curve at least 0.9, where 1 is the maximum; inactive means score below 0.9.

read-out: Bcl-2 (BAX) gene, BAX (gene 581); assay: LTEA_HepaRG_BAX: Life Technologies and Expression Analysis (LTEA) Assay for Bcl-2 (BAX) gene using HepaRG (AID 2283470); conditions: mRNA level, 48 h; actives raise or lower the signal
Description: LTEA_HepaRG is a cell based, multiplexed-readout assay that uses HepaRG, a human liver cell line, with measurements taken at 48 hours after chemical dosing on a 96-well plate.LTEA_HepaRG_BAX is one of 102 assay component(s) measured in the LTEA HepaRG cell culture assay. It is a marker of Cell proliferation, survival, death.Data from the assay component LTEA_HepaRG_BAX was analyzed into 1 endpoint. This assay endpoint, LTEA_HepaRG_BAX, was analyzed with bidirectional fitting relative to DMSO as the negative control and baseline of activity. Using a type of inducible reporter, measures of mRNA induction for gain or loss-of-signal activity can be used to understand regulation of transcription factor activity. To generalize the intended target to other relatable targets, this assay endpoint is annotated to the cell cycle intended target family, where the subfamily is Cell proliferation, survival, death.
A total of 1060 chemcials from the ToxCast library were tested in eight-point concentration-response experiments. Cell culture and cytotoxicity assays were conducted at Thermo Fisher Scientific's Custom Services facility (Madison, WI). A single lot of human HepaRG cells (Thermo Fisher Scientific, Frederick, MD) was used for the cell culture experiments. 96-well format collagen type I coated plates of human HepaRG cells were prepared using established methods. Briefly, cryopreserved HepaRG cells were thawed, plated at a density of approximately 100,000 cells/well in HepaRG Thaw, Plate, and General Purpose media (HPRG770, Thermo Fisher Scientific), and incubated for 48 hours. 0.5% DMSO was selected as vehicle control to balance the requisite need of DMSO in HepaRG cultures to maintain differentiation (for example, baseline metabolism, proportions of hepatocytes vs. cholangiocytes), while enabling further hepatic receptor pathway activation (for example, PXR and CAR) in response to chemical exposure. 48 hours after plating, the culture medium was replaced with HepaRG Serum-Free Incudtion Media. Cells were exposed to each test chemical in duplicate and maintained in CO2 incubators for another 48 hours. Chemical plates were thawed to room temperature and 200x concentrations of treatment groups were prepared. 8-point conentration-reponse curves were made with the highest exposure at 100 uM, followed by half-log dilutions, all in 0.5% DMSO. Each test plate contained variouse controls, induction positive controls (1mM phenobarbital), cytotoxicity positive controls ([…] aflatoxin B1), vehicle controls (0.5% DMSO), and total lysis controls (0.5% DMSO). Cell morphology images were taken using an Essen IncuCyte FLR automated microscope, with six 96-well plates imaged in about 24 minutes. Images were captured and exported and JPEG files. Spent culture media was transfered to black-well plates for the LDH assay, and remaining media was sorted at -80 C for later use. Cells were treated with RLT buffer and frozen until shipped for gene expression analysis. Total RNA was isolated from the cell suspension in 75 uL of Buffer RLT (Qiagen, Germantown, MD 20874) by Quintiles/Expression Analysis (Durham, NC) using a custom isolation procedure. Total RNA from each plate well was transferred to a preamplification plate. Fluidigm's 96.96 Dynamic ArrayTM (Fluidigm, Amsterdam, the Netherlands) technology was used for gene expression analyses by quantitative reverse transcription polymerase chain reaction (qRT-PCR, performed by Quintiles/Expression Analysis, Durham, NC)89. Standard TaqManTM Assays (Applied Biosystems/ThermoFisher Scientific, Foster City, CA) were used to assess the expression of 93 genes selected based on their selectivity and sensitivity to important hepatic receptors known to be modulated by environmental chemicals; importance in human hepatocyte functionality; and hepatotoxicity. […]

| Compound | outcome | AC50 |
| --- | --- | --- |
| N#Cc1ccc(N(CC(N)=O)CC(F)(F)F)cc1C(F)(F)F | inactive | – |
| O=NN(c1ccccc1)c1ccccc1 | inactive | – |
| CC#Cc1cc(C)nc(Nc2ccccc2)n1 | inactive | – |
| Oc1c(Cl)c(Cl)c(Cl)c(Cl)c1Cl | inactive | – |
| Cc1ccccc1CO[C@@H]1C[C@@]2(C(C)C)CC[C@]1(C)O2 | inactive | – |
| COc1ccc(O)c(C(C)(C)C)c1 | inactive | – |
| Cc1cc(-c2ccc(N)c(C)c2)ccc1N | inactive | – |
| C[C@]12CCC(=O)C=C1CC[C@@H]1[C@@H]2CC[C@@]2(C)[C@H]1CC[C@]2(C)O | inactive | – |
| CCCCCCCCOC(=O)c1ccccc1C(=O)OCCCCCCCC | inactive | – |
| Oc1ccc(C(c2ccc(O)cc2)(C(F)(F)F)C(F)(F)F)cc1 | inactive | – |
| Oc1ccc(Cl)cc1Cl | inactive | – |
| O=S(=O)(O)C(F)(F)C(F)(F)C(F)(F)C(F)(F)F | inactive | – |
| c1cc2ccc3cccc4ccc(c1)c2c34 | inactive | – |
| CCC(C)(c1ccc(O)cc1)c1ccc(O)cc1 | inactive | – |
| ClC(Cl)=C(c1ccc(Cl)cc1)c1ccc(Cl)cc1 | inactive | – |
| CCOCCOC(C)=O | inactive | – |
| O=C(O)C(F)(F)C(F)(F)C(F)(F)C(F)(F)C(F)(F)C(F)(F)C(F)(F)C(F)(F)F | – | 76.3 µM (active) |
| CCOC(=O)C(O)(c1ccc(Cl)cc1)c1ccc(Cl)cc1 | inactive | – |
| CC(C)(O)C(=O)Nc1ccc([N+](=O)[O-])c(C(F)(F)F)c1 | inactive | – |
| CN(C)CCO | inactive | – |

| Compound | outcome | AC50 |
| --- | --- | --- |
| Nc1ccc(-c2ccc(N)cc2)cc1 | inactive | – |
| ClC1=C(Cl)[C@]2(Cl)[C@@H]3[C@H]4C[C@H]([C@@H]5O[C@H]45)[C@@H]3[C@@]1(Cl)C2(Cl)Cl | inactive | – |
| O=C(NC(=O)c1cc(F)c(F)cc1Cl)Nc1cc(F)ccc1N1CCC(C(=O)O)CC1 | inactive | – |
| Cc1cc(O)ccc1Cl | inactive | – |
| CN(C)c1nc(=O)n(C2CCCCC2)c(=O)n1C | inactive | – |
| O=C(O)C(F)(F)C(F)(F)C(F)(F)C(F)(F)C(F)(F)C(F)(F)C(F)(F)C(F)(F)C(F)(F)F | – | 12.6 µM (active) |
| CC(C)C(=O)OCC(C)(C)C(OC(=O)C(C)C)C(C)C (stereo not given) | inactive | – |
| O=C(O)C(F)(F)C(F)(F)C(F)(F)C(F)(F)C(F)(F)F | inactive | – |
| CCC(C)c1cc([N+](=O)[O-])cc([N+](=O)[O-])c1O (stereo not given) | – | 7.23 µM (active) |
| Clc1ccc(Cl)cc1 | inactive | – |
| C1CC2OC2CC1C1CO1 (stereo not given) | inactive | – |
| Cc1cccc([N+](=O)[O-])c1 | inactive | – |
| CCCCCCOC(=O)c1ccccc1C(=O)OCCCCCC | inactive | – |
| Clc1ccc(C(Cl)(Cl)Cl)cc1 | inactive | – |
| NS(=O)(=O)C(F)(F)C(F)(F)C(F)(F)C(F)(F)C(F)(F)C(F)(F)C(F)(F)C(F)(F)F | inactive | – |
| C=CC(=O)NCNC(=O)C=C | inactive | – |
| Cc1ccc(O)c(C)c1 | inactive | – |
| O=C(NC(=O)c1c(F)cccc1F)Nc1cc(Cl)c(OC(F)(F)C(F)F)c(Cl)c1 | inactive | – |
| O=S(=O)(O)C(F)(F)C(F)(F)C(F)(F)C(F)(F)C(F)(F)C(F)(F)F | inactive | – |
| CCC(C)(CC)c1cc(NC(=O)c2c(OC)cccc2OC)on1 | inactive | – |
